From PubChem BioAssay (Tox21)
Inconclusive results are not listed. Active and inactive are the calls of the source. Unless noted, calls follow the shape of the dose curve; as a rule, active = well fitted curve in the direction sought with a large enough effect in the repeat runs; inconclusive = weak or mixed curves; inactive = no such curve, though single readings can be large; an effect the other way counts as inactive or inconclusive.

Legend:
[1] = qHTS assay to identify small molecule HDAC inhibitors (AID 1259364); conditions: HCT-116 HDAC-Glo I/II luminescence, 2 h; series mostly up to 92.4 µM; also: top concentration of the series differs between compounds; nearly all actives have a fitted effect of over 45% in size
In short: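 Luminescence from a cell-permeant luminogenic class I/II HDAC substrate reports endogenous deacetylase activity in intact HCT-116 cells treated with compounds for 2 h.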

[2] = qHTS assay to identify small molecule HDAC inhibitors - cell viability counter screen (AID 1259365); conditions: HCT-116 viability, CellTiter-Glo ATP luminescence, 2 h; series mostly up to 92.4 µM; also: nearly all actives have a fitted effect of over 50% in size
In short: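 Following a 2hr exposure of overnight-plated wild-type HCT-116 cells to DMSO-delivered compounds, CellTiter-Glo was added and luminescence recorded after 30min at room temperature.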

[3] = qHTS assay to identify small molecule agonists of the sonic hedgehog signaling (Shh) pathway - cell viability counter screen (AID 1259366); conditions: NIH/3T3 Gli1-Luc viability, CellTiter-Fluor, 24 h; series mostly up to 92.4 µM; also: nearly all actives have a fitted effect of over 50% in size
In short: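 After a 4hr attachment at 37C, NIH/3T3 cells bearing an integrated Gli1-driven luciferase reporter were dosed with compounds. Treatment lasted 24hr, with the final hour including CellTiter-Fluor for a fluorescence viability measurement.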

[4] = qHTS assay to identify small molecule antagonists of the sonic hedgehog signaling (Shh) pathway - cell viability counter screen (AID 1259367); conditions: NIH/3T3 Gli1-Luc viability, CellTiter-Fluor, 24 h; series mostly up to 92.4 µM; also: nearly all actives have a fitted effect of over 55% in size
In short: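 Seed 3T3 Gli1-Luc cells at 2,000 per well; incubate 4 hr; add compound in DMSO, then conditioned medium; incubate at 37C with 5% CO2; add CellTiter-Fluor after 23 hr; read fluorescence 1 hr later.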

[5] = qHTS assay to identify small molecule agonists of the sonic hedgehog signaling (Shh) pathway (AID 1259368; calls by dose curve;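 also: NIH/3T3-derived 3T3Gli1-Luc cells carrying a stable Gli1-driven firefly luciferase reporter; nearly all actives have a fitted effect of over 15% in size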); conditions: NIH/3T3 Gli1-Luc reporter, luciferase, 24 h; series mostly up to 92.4 µM
In short: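 3T3Gli1-Luc (NIH/3T3 clone, stable Gli1-Luc); 4 hr pre-incubation, then cpd in DMSO 24 hr, 37 C/5% CO2; luciferase reagent 30 min RT; luminescence.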

[6] = biological target: Estrogen receptor beta (Homo sapiens) (UniProt Q92731); assay: qHTS assay to identify small molecule antagonists of the estrogen receptor beta (ER-beta) signaling pathway (AID 1259378; active = well fitted inhibition curve with a large enough effect in the signal ratio in the repeat runs, not every such curve was filed as active; the % refers to the signal ratio); conditions: ER-beta-UAS-bla HEK293T, beta-lactamase FRET ratio, 16 h; series mostly up to 92.4 µM
Chain of Estrogen receptor beta (Homo sapiens) (Q92731 whole entry, looked up): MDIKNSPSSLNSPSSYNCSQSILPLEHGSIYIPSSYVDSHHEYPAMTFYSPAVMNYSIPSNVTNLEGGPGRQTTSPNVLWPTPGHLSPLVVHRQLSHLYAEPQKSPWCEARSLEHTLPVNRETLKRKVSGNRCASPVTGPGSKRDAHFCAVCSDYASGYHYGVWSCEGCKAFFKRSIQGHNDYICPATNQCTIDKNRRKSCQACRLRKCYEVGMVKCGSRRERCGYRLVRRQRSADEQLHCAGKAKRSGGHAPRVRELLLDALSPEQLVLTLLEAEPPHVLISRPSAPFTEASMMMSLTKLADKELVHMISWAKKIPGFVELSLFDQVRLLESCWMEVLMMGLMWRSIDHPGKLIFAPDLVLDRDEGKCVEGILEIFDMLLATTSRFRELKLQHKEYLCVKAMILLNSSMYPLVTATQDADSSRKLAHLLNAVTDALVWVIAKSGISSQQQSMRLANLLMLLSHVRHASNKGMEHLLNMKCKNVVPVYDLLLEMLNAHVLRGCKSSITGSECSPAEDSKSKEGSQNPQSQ
In short: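 ER-beta-UAS-bla HEK293T cells in 2% charcoal-stripped FBS medium treated with compound plus 1nM final 17-beta-estradiol for 16 hr at 37C. Beta-lactamase reporter read by FRET substrate fluorescence after 2 hours at room temperature.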

[7] = qHTS assay to identify small molecule agonists of the androgen receptor (AR) signaling pathway in the presence of an antagonist - cell viability counter screen (AID 1259379); conditions: MDA-kb2 viability, CellTiter-Fluor, 16 h; series mostly up to 92.4 µM;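 also: MDA-kb2 human breast cancer cells carrying an MMTV luciferase reporter; nearly all actives have a fitted effect of over 25% in size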
In short: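 Cells: MDA-kb2 (MMTV-luc, AR and GR elements), 3,000/well, 5 hr settle. Added: nilutamide 3.0uM final, then compounds (15 conc.). Incubation: 16 hr, 37C, no CO2. Read-out: CellTiter-Fluor, 1 hr, fluorescence.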

[8] = qHTS assay to identify small molecule agonists of the estrogen receptor beta (ER-beta) signaling pathway - cell viability counter screen (AID 1259380); conditions: ER-beta-bla HEK293T viability, CellTiter-Glo luminescence, 16 h; series mostly up to 92.4 µM; also: nearly all actives have a fitted effect of over 30% in size
In short: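 HEK293T ER-beta-UAS-bla; 2% CS-FBS; 6 hr pre-plate, 16 hr cpd at 37C/5% CO2; LiveBLAzer read first, then CellTiter-Glo 30 min RT, luminescence.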

[9] = qHTS assay to identify small molecule antagonists of the sonic hedgehog signaling (Shh) pathway (AID 1259369; calls by dose curve; also: nearly all actives have a fitted effect of over 45% in size); conditions: NIH/3T3 Gli1-Luc reporter, Shh antagonist, luminescence 24 h; series mostly up to 92.4 µM
In short: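 3T3Gli1-Luc, conditioned-medium-stimulated, 24hr cpd, 37C/5% CO2; Gli1-driven firefly Luc luminescence after 30min RT with luciferase reagent. Cells plated 4hr before cpd.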

[10] = biological target: Estrogen receptor beta (Homo sapiens) (UniProt Q92731); assay: qHTS assay to identify small molecule agonists of the estrogen receptor beta (ER-beta) signaling pathway (AID 1259377; active = well fitted activation curve with a large enough effect in the signal ratio in the repeat runs, not every such curve was filed as active; the % refers to the signal ratio); conditions: ER-beta-UAS-bla HEK293T, beta-lactamase FRET ratio, 16 h; series mostly up to 92.4 µM
In short: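 In HEK293T cells bearing a UAS-beta-lactamase reporter under ER-beta control, DMSO-delivered compounds were incubated for 16 hr at 37C. Activity was detected as fluorescence 2 hours after LiveBLAzer B/G FRET substrate addition.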

Measured: Potency

[O-][n+]1cccc(/C(Cl)=N/OC[C@@H](O)CN2CCCCC2)c1
not listed: [9] | [10]
inactive: all other assays above

O=Cc1cc2ccccc2o1
not listed: [6] | [10]
inactive: all other assays above

CCC(C)C(=O)OCCc1ccccc1 (stereo unspecified)
inactive: [1] | [2] | [3] | [4] | [7] | [8]

CCCC(=O)OCCC(C)CCC=C(C)C (stereo unspecified)
not listed: [5] | [9]
inactive: all other assays above

CC(N)CCCC(C)(C)O (stereo unspecified)
not listed: [5] | [8]
inactive: all other assays above

CC1(C)Cc2cccc(N)c2O1
not listed: [5] | [6] | [10]
inactive: all other assays above

COC(=O)c1cccc(Cl)c1
not listed: [4] | [6]
inactive: all other assays above

CCC(=O)c1c(O)cc(O)cc1O
inactive: [1] | [2] | [3] | [4] | [6] | [7]

CCCC(CC)c1ccccc1 (stereo unspecified)
not listed: [5] | [6] | [10]
inactive: all other assays above

O=C(Cn1ccnc1[N+](=O)[O-])NCc1ccccc1
not listed: [5]
inactive: all other assays above

CC(C)COC(=O)c1ccccc1
inactive: [1] | [2] | [3] | [4] | [9] | [7]
